“And” between values parts separate entries of the source, which are not always exact repeats. Identical values can stand only once. Inconclusive results are not listed. The source made the active and inactive calls. Unless noted, calls follow the shape of the dose curve; as a rule, active = well fitted curve in the direction sought with a large enough effect; inconclusive = small, poorly fitted or top-dose-only effect, or another doubt; inactive = no such curve, though single readings can be large; an effect the other way counts as inactive or inconclusive.

The target in experiment [1] is Glucocorticoid receptor (Homo sapiens) (UniProt P04150). Description: qHTS assay for small molecule agonists of glucocorticoid receptor signaling (AID 588532; active = well fitted curve in the direction sought with a large enough effect in the signal ratio, with a control signal flat; the % refers to the signal ratio;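 also: 100% = dexamethasone at 0.1 µM and 0% = DMSO only wells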). The settings on record: HeLa MMTV-bla, beta-lactamase ratio, agonist, 18 h; stronger effect = higher value; percent of dexamethasone control, DMSO zero. The method, boiled down:
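Stimulation of a glucocorticoid response element-driven beta-lactamase gene was measured in HeLa cells. Responses were scaled between DMSO basal and 0.1 uM dexamethasone, then fitted for half-maximal stimulation.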

Experiment [2] is described as follows: qHTS assay for small molecule antagonists of peroxisome proliferator-activated receptor delta signaling (AID 588535; active = well fitted inhibition curve with a large enough effect in the signal ratio, with a control signal flat, not every such curve was filed as active; the % refers to the signal ratio;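 as to max response: cells co-treated with a PPAR-delta agonist as stimulator during compound exposure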). The settings on record: HEK293T PPARd-UAS-bla, beta-lactamase FRET ratio, 18 h; 460 nm channel. The method, boiled down:
(§1)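 Reporter: UAS-bla under PPAR-delta response element, HEK293T host. Medium: 2% charcoal/dextran FBS. Dosing: titration, 18 hrs, 37 C. Detection: CCF4, 2 hrs RT, 405 ex/460 and 530 em.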

Experiment [3] addresses Peroxisome proliferator-activated receptor delta (Homo sapiens) (UniProt Q03181). Described as above. The method, boiled down: as §1
The target in experiment [4] is Thyroid hormone receptor beta (Homo sapiens) (UniProt P10828). The experiment in a line: qHTS assay for small molecule agonists of thyroid hormone receptor beta signaling (AID 588545; calls by dose curve). In a few lines: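 Agonist-mode beta-lactamase reporter assay, HEK 293 cells, 2% charcoal/dextran FBS; cells plated 4 hrs, compound 18 hrs at 37 C, CCF4 2 hrs RT. Normalized to 10 nM T3 (100%) and DMSO (0%); Hill fit gives EC50, efficacy.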
Sequence of Thyroid hormone receptor beta (Homo sapiens) (P10828 whole entry, looked up): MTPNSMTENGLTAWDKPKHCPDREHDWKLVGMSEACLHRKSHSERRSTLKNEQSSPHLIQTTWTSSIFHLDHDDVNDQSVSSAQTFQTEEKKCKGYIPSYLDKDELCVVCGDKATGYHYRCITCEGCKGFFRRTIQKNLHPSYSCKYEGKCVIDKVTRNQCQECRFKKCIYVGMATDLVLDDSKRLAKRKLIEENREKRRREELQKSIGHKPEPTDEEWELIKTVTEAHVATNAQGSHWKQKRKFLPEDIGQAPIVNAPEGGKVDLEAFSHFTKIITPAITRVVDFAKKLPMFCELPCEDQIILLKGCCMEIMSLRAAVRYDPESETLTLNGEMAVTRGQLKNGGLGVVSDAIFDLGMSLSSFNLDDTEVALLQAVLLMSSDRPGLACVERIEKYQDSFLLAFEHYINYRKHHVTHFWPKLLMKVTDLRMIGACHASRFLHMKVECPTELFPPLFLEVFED

Experiment [5] concerns the target Voltage-gated inwardly rectifying potassium channel KCNH2 (Homo sapiens) (UniProt Q12809). The experiment in a line: qHTS Assay for Small Molecule Inhibitors of the Human hERG Channel Activity (AID 588834).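 Also: lower thallium flux fluorescence means stronger hERG block; nearly all actives have a fitted effect of over 50% in size.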 Also: potency is read from the fitted curve at half-maximal effect. The method, boiled down: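 Concentration-response qHTS measuring drop in thallium-sensitive dye signal. U2OS cells carrying BacMam hERG; compound exposure ~10 min, then stimulation buffer and 2 min read at 1 sec intervals.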
(Quantitative high-throughput screening tests each substance at several concentrations.)

The target in experiment [6] is Peroxisome proliferator-activated receptor gamma (Homo sapiens) (UniProt P37231). The experiment in a line: qHTS assay for small molecule agonists of peroxisome proliferator-activated receptor gamma signaling (AID 588536; active = well fitted curve in the direction sought with a large enough effect in the signal ratio, with a control signal flat, not every such curve was filed as active; the % refers to the signal ratio;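 also: 0% = DMSO basal wells and 100% = rosiglitazone at 2 µM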). In a few lines: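 HEK293 UAS-bla reporter line, 1% charcoal/dextran FBS; titration, 16 h, 37 C; CCF4 loading 2 h RT; fluorescence 460/530 nm. Normalized to rosiglitazone 2 uM = 100%, DMSO = 0%.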

The target in experiment [7] is Vitamin D3 receptor (Homo sapiens) (UniProt P11473). Description: qHTS assay for small molecule antagonists of vitamin D receptor signaling (AID 588541; calls by dose curve;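 also: receptor activated by calcitriol during compound treatment; series mostly up to about 77 µM; % is scaled to controls: 0 for no effect and ±100 for the full control effect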). In a few lines:
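VDR-UAS-bla HEK293T cells (2000/well, 2% charcoal-stripped FBS) were treated with titrated compounds plus 1-alpha,25-dihydroxyvitamin D3 (50 nM or 3 nM final) for 16 h at 37 C. CCF4 beta-lactamase fluorescence was read; Hill fits gave IC50.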

Experiment [8] in a line: qHTS assay for small molecule antagonists of retinoid X receptor alpha signaling (AID 588546; active = well fitted inhibition curve with a large enough effect in the signal ratio, with a control signal flat, not every such curve was filed as active; the % refers to the signal ratio;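 also: cells stimulated with 9-cis-retinoic acid as agonist; % is scaled to controls: 0 for no effect and ±100 for the full control effect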). The settings on record: HEK293T RXRa-UAS-bla, beta-lactamase ratio, antagonist mode; measured here: W530 green channel, cytotoxicity proxy. The method, boiled down:
(§2)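 Beta-lactamase reporter inhibition, read as CCF4 fluorescence ratio (ex 405, em 460/530 nm) after 2 h at RT. HEK293T UAS-bla cells, 2500/well, were stimulated with 9-cis-RA at 500 or 100 nM final alongside test compound for 18 h at 37 C.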

In experiment [9] the target is Retinoic acid receptor RXR-alpha (Homo sapiens) (UniProt P19793). The description is as above. The settings on record: HEK293T RXRa-UAS-bla, beta-lactamase ratio, antagonist mode. The method, boiled down:
as §2

Experiment [10] addresses Thyroid hormone receptor beta (Homo sapiens) (UniProt P10828). Description: qHTS assay for small molecule antagonists of thyroid hormone receptor beta signaling (AID 588547; active = well fitted inhibition curve with a large enough effect in the signal ratio, with a control signal flat, not every such curve was filed as active; the % refers to the signal ratio;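 also: cells stimulated with 0.4 nM T3 agonist during compound exposure; series mostly up to about 77 µM; % is scaled to controls: 0 for no effect and ±100 for the full control effect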). Conditions: TR-UAS-bla HEK293, beta-lactamase ratio, antagonist mode, 18 h. The method, boiled down: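 TR-UAS-bla GripTite HEK293 cells in 2% charcoal/dextran FBS medium were preincubated 4 h at 37 C, given compound (0.59 nM to 92 uM) plus 0.4 nM T3 (final) for 18 h, then CCF4 for 2 h at RT; Hill fit gave IC50.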

The target in experiment [11] is Luciferin 4-monooxygenase (Photinus pyralis) (UniProt P08659). Description: Biochemical firefly luciferase enzyme assay for NPC (AID 624030). Also: nearly all actives have a fitted effect of over 70% in size. Also: potency is read from the fitted curve at half-maximal effect. The method, boiled down: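 Counter-screen for direct inhibition of the luciferase enzyme by approved-drug library compounds, run at 10 nM enzyme in 50 mM Tris acetate (final). Luminescence was read within 5 min of enzyme-buffer addition and normalized to PTC124 versus DMSO (0%).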
Sequence of Luciferin 4-monooxygenase (Photinus pyralis) (P08659 whole entry, looked up): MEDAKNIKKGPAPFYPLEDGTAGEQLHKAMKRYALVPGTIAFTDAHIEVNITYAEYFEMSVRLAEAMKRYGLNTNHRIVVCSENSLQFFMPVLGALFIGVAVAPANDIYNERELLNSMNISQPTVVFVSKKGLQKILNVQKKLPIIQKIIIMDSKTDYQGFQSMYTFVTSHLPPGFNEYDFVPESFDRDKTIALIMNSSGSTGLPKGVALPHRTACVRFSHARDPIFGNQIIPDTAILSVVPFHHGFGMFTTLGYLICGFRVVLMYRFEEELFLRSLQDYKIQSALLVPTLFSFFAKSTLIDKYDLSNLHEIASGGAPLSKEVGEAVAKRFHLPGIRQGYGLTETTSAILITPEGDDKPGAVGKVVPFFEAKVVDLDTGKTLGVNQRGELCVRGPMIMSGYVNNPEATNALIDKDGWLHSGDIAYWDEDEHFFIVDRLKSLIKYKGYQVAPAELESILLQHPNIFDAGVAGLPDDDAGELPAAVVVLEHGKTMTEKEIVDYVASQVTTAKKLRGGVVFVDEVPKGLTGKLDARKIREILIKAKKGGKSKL

Experiment [12] can be described thus: S16 Schwann cell viability assay (CellTiter-Glo assay) (AID 624031).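 Also: series mostly up to about 58 µM; plate controls were DMSO-treated cells for no effect and cell-free wells for full effect; nearly all actives have a fitted effect of over 70% in size.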 In a few lines: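 This viability control uses native rat S16 Schwann cells grown in DMEM plus 10% FBS. After a 24 h compound treatment at 37 °C, CellTiter-Glo luminescence reports ATP content, scaled against DMSO-treated and cell-free wells.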
For orientation: ATP-based viability assays read luminescence as a measure of living cells.

For experiment [13], the target named is Glucocorticoid receptor (Homo sapiens) (UniProt P04150). The experiment in a line: qHTS assay for small molecule antagonists of glucocorticoid receptor signaling (AID 588533; active = well fitted inhibition curve with a large enough effect in the signal ratio, with a control signal flat, not every such curve was filed as active; the % refers to the signal ratio;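 also: cells stimulated with 2 nM dexamethasone as agonist; % is scaled to controls: 0 for no effect and ±100 for the full control effect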). The method, boiled down:
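Antagonist-mode qHTS: compound titrations added to GRE-bla HeLa cells, then dexamethasone 2 nM final; 18 h, 37 C. CCF4 FRET fluorescence normalized to dexamethasone and DMSO; IC50 from Hill fit.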

A short description of experiment [14]: qHTS assay for small molecule agonists of retinoid X receptor alpha signaling (AID 588544; calls by dose curve;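 as to activation: 0% = DMSO basal wells and 100% = reference agonist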). Conditions: HEK293T RXRa-UAS-bla, beta-lactamase reporter, 18 h; 530 nm emission.
The target in experiment [15] is Retinoic acid receptor RXR-alpha (Homo sapiens) (UniProt P19793). The description is as above.
Sequence of Retinoic acid receptor RXR-alpha (Homo sapiens) (P19793 whole entry, looked up): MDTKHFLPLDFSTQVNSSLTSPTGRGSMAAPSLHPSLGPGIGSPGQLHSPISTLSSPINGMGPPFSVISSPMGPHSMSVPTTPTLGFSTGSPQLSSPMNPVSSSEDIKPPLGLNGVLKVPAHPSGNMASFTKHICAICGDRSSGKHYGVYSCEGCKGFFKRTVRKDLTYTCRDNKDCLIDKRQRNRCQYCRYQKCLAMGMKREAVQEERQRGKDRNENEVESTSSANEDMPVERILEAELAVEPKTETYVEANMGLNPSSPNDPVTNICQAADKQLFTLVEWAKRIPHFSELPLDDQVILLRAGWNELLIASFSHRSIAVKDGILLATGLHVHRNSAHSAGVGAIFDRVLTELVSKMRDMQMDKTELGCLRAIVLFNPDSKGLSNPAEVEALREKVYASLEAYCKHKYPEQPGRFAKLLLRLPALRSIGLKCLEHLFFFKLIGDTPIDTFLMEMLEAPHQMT
Experiment [16] in a line: S16 Schwann cell PMP22 intronic element firefly luciferase assay (AID 624032). Also: nearly all actives have a fitted effect of over 30% in size. Also: potency is read from the fitted curve at half-maximal effect. In a few lines:
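Rat S16 Schwann cells stably carrying a PMP22 intronic element-driven Fluc reporter were seeded overnight, then exposed to compounds for 24 h at 37 °C. Luminescence was normalized to PTC124 (positive control) and DMSO (0% activity).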

A short description of experiment [17]: S16 Schwann cell PMP22 intronic element beta-lactamase assay (AID 624044; calls by dose curve; also: nearly all actives have a fitted effect of over 15% in size; also: potency is read from the fitted curve at half-maximal effect). The method, boiled down: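 Rat S16 Schwann cells with beta-Lac driven by a PMP22 intronic element, compound-treated 24 h at 37 °C. LiveBLAzer FRET B/G read: 460 nm normalized to potassium clavulanate vs DMSO; 535 nm FRET as viability; concentration-effect curves classified.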
A short description of experiment [18]: qHTS of Trypanosoma Brucei Inhibitors: LOPAC Validation (AID 624147). Also: 0% is about no effect. The method, boiled down: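 Screened from lowest to highest concentration, compounds were pinned into TbPYK/substrate mixtures, and ADP (130 uM final) was added. Plates sat at room temperature for 45 min prior to Kinase-Glo Plus detection by luminescence.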
The target of experiment [19] is Glucagon-like peptide 1 receptor (Homo sapiens) (UniProt P43220). The experiment in a line: qHTS of GLP-1 Receptor Agonists: LOPAC Validation (AID 624148).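 Also: 0% is about no effect; higher luminescence signal means agonism.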 In a few lines: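 HEK293 cells stably co-expressing a cAMP-responsive luciferase reporter and a hypersensitive GLP-1R were plated 12 h at 37 °C and exposed to compounds for 4-6 hr at 37 °C, 5% CO2. Luminescence was read 12 min after adding detection reagent.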
Sequence of Glucagon-like peptide 1 receptor (Homo sapiens) (P43220 whole entry, looked up): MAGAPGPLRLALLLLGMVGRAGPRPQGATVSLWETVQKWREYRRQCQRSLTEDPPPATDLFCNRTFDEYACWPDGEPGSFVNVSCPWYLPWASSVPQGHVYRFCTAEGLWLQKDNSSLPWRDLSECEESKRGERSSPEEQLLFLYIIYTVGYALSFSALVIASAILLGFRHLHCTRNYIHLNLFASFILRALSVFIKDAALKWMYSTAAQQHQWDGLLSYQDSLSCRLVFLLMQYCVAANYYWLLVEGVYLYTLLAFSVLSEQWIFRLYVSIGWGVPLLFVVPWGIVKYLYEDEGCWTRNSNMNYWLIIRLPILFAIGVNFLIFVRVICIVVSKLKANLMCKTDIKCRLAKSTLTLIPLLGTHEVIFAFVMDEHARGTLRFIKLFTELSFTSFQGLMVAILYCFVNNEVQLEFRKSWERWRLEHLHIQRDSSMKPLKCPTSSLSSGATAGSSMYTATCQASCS

Sequence of Glucocorticoid receptor (Homo sapiens) (P04150 whole entry, looked up): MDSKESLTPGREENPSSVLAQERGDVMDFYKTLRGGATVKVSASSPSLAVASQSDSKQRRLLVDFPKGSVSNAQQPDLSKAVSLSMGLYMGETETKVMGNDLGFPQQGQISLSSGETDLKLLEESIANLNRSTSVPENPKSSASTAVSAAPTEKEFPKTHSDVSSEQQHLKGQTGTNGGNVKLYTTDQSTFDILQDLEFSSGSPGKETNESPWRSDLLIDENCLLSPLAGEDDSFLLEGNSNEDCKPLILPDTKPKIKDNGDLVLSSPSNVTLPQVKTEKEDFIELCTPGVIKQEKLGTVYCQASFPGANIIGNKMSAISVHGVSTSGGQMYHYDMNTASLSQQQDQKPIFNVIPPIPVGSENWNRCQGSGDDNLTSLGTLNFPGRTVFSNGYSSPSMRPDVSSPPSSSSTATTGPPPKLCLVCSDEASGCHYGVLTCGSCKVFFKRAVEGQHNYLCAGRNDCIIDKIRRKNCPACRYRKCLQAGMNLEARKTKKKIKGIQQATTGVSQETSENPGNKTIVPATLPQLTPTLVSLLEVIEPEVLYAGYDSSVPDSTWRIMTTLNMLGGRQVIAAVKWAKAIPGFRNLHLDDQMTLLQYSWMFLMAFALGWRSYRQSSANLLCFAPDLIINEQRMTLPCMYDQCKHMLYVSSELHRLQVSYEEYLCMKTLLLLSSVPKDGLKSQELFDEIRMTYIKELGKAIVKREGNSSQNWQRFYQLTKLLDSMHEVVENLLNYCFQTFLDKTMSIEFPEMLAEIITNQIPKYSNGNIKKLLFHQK
Sequence of Voltage-gated inwardly rectifying potassium channel KCNH2 (Homo sapiens) (Q12809 whole entry, looked up): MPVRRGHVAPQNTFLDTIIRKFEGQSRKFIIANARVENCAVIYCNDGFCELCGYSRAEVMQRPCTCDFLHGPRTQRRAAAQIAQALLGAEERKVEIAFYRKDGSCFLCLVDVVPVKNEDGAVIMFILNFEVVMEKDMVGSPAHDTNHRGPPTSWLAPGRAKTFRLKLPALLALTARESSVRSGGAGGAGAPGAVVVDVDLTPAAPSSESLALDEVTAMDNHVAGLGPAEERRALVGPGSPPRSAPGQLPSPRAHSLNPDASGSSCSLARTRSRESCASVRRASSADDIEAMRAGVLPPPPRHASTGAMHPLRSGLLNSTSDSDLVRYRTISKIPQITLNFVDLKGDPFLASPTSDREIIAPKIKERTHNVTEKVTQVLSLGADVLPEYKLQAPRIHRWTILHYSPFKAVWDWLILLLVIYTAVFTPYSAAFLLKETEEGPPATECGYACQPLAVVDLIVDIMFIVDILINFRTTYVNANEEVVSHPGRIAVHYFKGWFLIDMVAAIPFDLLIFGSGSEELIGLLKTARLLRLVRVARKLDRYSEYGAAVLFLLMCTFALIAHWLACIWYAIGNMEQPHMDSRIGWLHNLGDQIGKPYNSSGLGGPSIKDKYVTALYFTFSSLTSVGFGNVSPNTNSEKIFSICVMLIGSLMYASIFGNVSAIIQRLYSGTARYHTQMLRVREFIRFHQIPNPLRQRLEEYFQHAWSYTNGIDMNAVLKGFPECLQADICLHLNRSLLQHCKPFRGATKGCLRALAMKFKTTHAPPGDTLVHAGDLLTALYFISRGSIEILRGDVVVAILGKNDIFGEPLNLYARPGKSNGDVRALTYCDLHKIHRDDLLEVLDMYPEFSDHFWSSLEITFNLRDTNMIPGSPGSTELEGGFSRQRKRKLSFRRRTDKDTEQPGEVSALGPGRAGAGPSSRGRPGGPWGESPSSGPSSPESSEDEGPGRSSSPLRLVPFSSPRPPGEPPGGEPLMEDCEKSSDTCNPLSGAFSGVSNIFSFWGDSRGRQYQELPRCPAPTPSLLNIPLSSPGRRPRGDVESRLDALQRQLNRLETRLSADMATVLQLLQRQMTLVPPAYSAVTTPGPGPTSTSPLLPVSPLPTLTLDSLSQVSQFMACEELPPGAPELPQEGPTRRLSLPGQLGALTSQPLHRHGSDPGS
Sequence of Vitamin D3 receptor (Homo sapiens) (P11473 whole entry, looked up): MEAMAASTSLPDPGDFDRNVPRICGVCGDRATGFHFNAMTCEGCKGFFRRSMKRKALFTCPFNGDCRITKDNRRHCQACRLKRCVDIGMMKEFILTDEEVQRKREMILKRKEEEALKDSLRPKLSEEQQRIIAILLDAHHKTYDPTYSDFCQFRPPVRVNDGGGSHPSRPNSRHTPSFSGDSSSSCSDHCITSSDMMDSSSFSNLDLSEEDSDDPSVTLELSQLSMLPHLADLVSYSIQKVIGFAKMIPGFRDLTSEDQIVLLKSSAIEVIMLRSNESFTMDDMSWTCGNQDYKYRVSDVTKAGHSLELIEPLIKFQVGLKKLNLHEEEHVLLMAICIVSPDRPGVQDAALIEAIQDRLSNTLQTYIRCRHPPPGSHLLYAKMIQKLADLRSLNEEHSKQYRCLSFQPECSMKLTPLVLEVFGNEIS
Sequence of Peroxisome proliferator-activated receptor delta (Homo sapiens) (Q03181 whole entry, looked up): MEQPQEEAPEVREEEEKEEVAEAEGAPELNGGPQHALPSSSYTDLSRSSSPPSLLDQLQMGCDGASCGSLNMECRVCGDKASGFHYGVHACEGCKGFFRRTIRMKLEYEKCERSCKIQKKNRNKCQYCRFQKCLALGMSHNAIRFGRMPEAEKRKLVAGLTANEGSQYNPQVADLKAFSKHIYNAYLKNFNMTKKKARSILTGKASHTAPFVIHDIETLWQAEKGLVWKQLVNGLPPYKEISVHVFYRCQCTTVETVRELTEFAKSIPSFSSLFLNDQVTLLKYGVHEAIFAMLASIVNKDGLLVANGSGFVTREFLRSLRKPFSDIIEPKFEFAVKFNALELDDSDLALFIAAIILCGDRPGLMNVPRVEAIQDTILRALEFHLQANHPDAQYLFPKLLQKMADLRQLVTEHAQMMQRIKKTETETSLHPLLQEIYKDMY

As to `CC(=O)Oc1ccccc1C(=O)Nc1ncc([N+](=O)[O-])s1`, the activation in [1] was -4.89% (inactive). Also, the max response in experiment [2] was -31.7%. In addition, the compound was classed as inactive in experiment [3] and in [4]. For the same compound, the Potency result in experiment [5] is “inactive”.
For `COc1ccc2cc3[n+](cc2c1OC)CCc1cc2c(cc1-3)OCO2`, in experiment [1], the activation was 1.14% (inactive). Besides, the result in experiment [6], in [7] and in [4] was inactive. Further, the figures for the max response in [8] and in experiment [9] were 2.18% and -28% (inactive), respectively. In experiment [10], the activity change % (negative = inhibition) is -20.8% (inactive). Further, the Potency result in experiment [5], in [11] and in experiment [12] was “inactive” in each case.
Turning to `N=C(N)c1ccc(OCCCCCOc2ccc(C(=N)N)cc2)cc1`, the activation in [1] is -5.79% (inactive) and -1.59% (inactive). Moreover, the call in [13], in [3], in experiment [7], in [15] and in [4] was inactive. The figures for the max response in experiment [2] and in experiment [14] were -25.7% and 18.8%, respectively. For the same compound, the activity change % (negative = inhibition) in [10] is -26.1% (inactive). Also, the Potency entry in experiment [11] and in experiment [12] was “inactive” throughout.
For the compound `COC(=O)Nc1nc2ccc(S(=O)c3ccccc3)cc2[nH]1` (configuration not stated), the Potency result in [11] is “inactive”.
On to `O=S(=O)(c1cccc2cnccc12)N1CCCNCC1`, for which the Potency entry in experiment [5], in experiment [11], in [12] and in experiment [16] was “inactive” each time.
Consider `Nc1ccc(S(=O)(=O)Nc2ccccn2)cc1`, for which the Potency result in experiment [5], in experiment [11], in experiment [12], in experiment [16] and in [17] was “inactive” in each case.
For `CC[C@H](NC(C)C)[C@H](O)c1ccc(O)c2[nH]c(=O)ccc12`, the Potency result in [5], in experiment [11], in experiment [12], in experiment [16] and in [17] was “inactive” each time.
`CCCc1nc(C)c2c(=O)[nH]c(-c3cc(S(=O)(=O)N4CCN(CC)CC4)ccc3OCC)nn12`: the Potency result in [5], in experiment [11] and in experiment [16] was “inactive” each time.
For `CN1CCN(c2c(F)cc3c(=O)c(C(=O)O)cn(CCF)c3c2F)CC1`, the Potency entry in experiment [5], in experiment [11], in experiment [12] and in experiment [16] was “inactive” in each case.
As to `CCOC(=O)[C@H](CCc1ccccc1)N[C@H]1CS[C@H](c2cccs2)CN(CC(=O)O)C1=O`, the Potency entry in experiment [5], in experiment [11], in [12], in [16] and in experiment [17] was “inactive” throughout.
Regarding `CNC(=O)c1cc(Oc2ccc(NC(=O)Nc3ccc(Cl)c(C(F)(F)F)c3)cc2)ccn1`, the Potency in [5] is 7.08 µM (active); in experiment [16] it was 12.8 µM (active); in experiment [17], 15.8 µM (active). Moreover, the Potency result in [11] is “inactive”.
Turning to `CN(Cc1cc(Br)cc(Br)c1N)C1CCCCC1`, the Potency in experiment [5] was 3.16 µM (active); in [16] it was 36.1 µM (active). The Potency result in experiment [11] was “inactive”.
Consider `NC(=O)c1cccnc1`, for which the Potency result in experiment [5], in experiment [11], in [12] and in [16] was “inactive” in each case.
Take `O=c1oc2c(O)c(O)cc3c(=O)oc4c(O)c(O)cc1c4c23`: the Potency entry in experiment [5], in [12] and in [16] was “inactive” throughout. Moreover, in experiment [11], the Potency was 36.1 µM (active).
Take `CC(C)OC(=O)C(C(=O)OC(C)C)=C1SC=CS1`: the Potency entry in [5], in experiment [11], in [12], in experiment [16] and in [17] was “inactive” each time.
As to `CNNCc1ccc(C(=O)NC(C)C)cc1`, the Potency result in [5], in experiment [11] and in experiment [16] was “inactive” each time.
As to `CCN1CCCC1CNC(=O)c1cc(S(N)(=O)=O)ccc1OC` (configuration not stated), the Potency in experiment [5] is 10 µM (active). The result in experiment [18] and in experiment [19] was inactive.
For the compound `O=C(O)C1CCCN(CCC=C(c2ccccc2)c2ccccc2)C1` (configuration not stated), the Potency in [5] is 11.2 µM (active). The outcome in experiment [18] and in [19] was inactive.

Values taken from PubChem BioAssay (NCATS).
